Screening results (PubChem BioAssay)
Rce1 inhib – blocks yeast Ras-converting enzyme. Q03530. yeast membranes, quenched prenylated peptide cleavage fluorescence. calls only. actives 0.27% (n = 290,000). AID 2563;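 active means fall in fluorescence gain of 50% or more versus controls, with final raw signal at or below 3038400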;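 further: plate controls were neutral control wells for no effect and wells lacking membranes for full effect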
Kir21 block – inhibitors of mouse Kir2.1 inward-rectifier potassium channel | actives 0.85% (n = 310,000) | P35561 | HEK293-Kir2.1, FluxOR thallium flux fluorescence; active compounds read low | B-score at 10 µM;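 active means fluorescence ratio B-score at or below minus 3 SD of library scores, with starting-brightness B-score within 2 SD, cut at about -4.2 in these data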;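 further: channel flux triggered by added potassium and thallium sulfate stimulus; B-score of peak minus minimum fluorescence over baseline after thallium stimulus; more negative B-score means stronger Kir2.1 block with less thallium influx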
CHT block – inhibits the human high affinity choline transporter; actives 0.86% (n = 310,000); Q9GZV3; CHT-expressing cells, membrane potential dye, choline response; active compounds read low; B-score at 10 µM;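 active means B-score over 3 SD under the library average, and starting fluorescence ratio not unusually high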;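 further: choline stimulus applied at its EC90 after an EC20 pre-addition; B-score computed on integrated fluorescence ratio after choline addition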
Target sequence (Q9GZV3 whole entry, looked up): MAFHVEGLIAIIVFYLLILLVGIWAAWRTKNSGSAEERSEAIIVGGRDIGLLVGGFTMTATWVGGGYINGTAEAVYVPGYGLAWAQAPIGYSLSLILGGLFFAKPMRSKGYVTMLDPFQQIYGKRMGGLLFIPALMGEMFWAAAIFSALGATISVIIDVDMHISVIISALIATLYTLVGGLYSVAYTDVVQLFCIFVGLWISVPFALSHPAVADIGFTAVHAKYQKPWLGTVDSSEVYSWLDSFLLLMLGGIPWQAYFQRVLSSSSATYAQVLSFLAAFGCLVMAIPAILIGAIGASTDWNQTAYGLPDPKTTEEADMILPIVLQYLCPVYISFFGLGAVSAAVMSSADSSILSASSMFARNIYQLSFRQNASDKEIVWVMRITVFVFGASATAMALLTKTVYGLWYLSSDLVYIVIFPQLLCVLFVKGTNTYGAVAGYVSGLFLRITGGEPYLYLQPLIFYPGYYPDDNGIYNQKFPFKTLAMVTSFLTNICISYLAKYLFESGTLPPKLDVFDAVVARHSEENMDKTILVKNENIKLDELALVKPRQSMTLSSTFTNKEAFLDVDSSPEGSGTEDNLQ
CHT allo act – human CHT allosteric activation | Q9GZV3 | CHT-expressing cells, membrane potential dye, choline EC20; active compounds read high; LV-AA mutant CHT in HEK293 cells | B-score at 10 µM | actives 0.49% (n = 310,000);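 active means initial fluorescence not abnormally high and integrated response B-score, plate-corrected, over 3 SD above library mean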
TMEM16A act – activates or potentiates the mouse TMEM16A chloride channel; Q8BHY3; HEK293 TMEM16A/YFP-H148Q/I152L, iodide quench fluorescence; active compounds read low; B-score at 10 µM; actives 0.3% (n = 340,000); AID 623877;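 active means fluorescence-ratio B-score plate-corrected deviation score at least 3 library SD below zero, with starting fluorescence score within 5 deviations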;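 further: channel opened by trigger with iodide after compound preincubation; score built on the fluorescence ratio of max minus min over baseline; more negative score means more quench and so TMEM16A activation or potentiation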
ANO1 block – inhibitors of mouse TMEM16A calcium-activated chloride channel; AID 588511; Q8BHY3; HEK293 TMEM16A/YFP iodide influx fluorescence, ionomycin; actives 1.2% (n = 310,000); normalized B-score (activity score, 25-100; higher = stronger inhibition) at 10 µM;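 active means ratio plate-corrected score three or more library SD toward inhibition, starting fluorescence score within five deviations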;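 further: score derived from kinetic fluorescence span divided by baseline fluorescence per well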
CHT inh conf – human CHT inhibition, confirmatory screen; CHT activity remaining % of control (active compounds read low), % at 10 µM; CHT-expressing cells, choline membrane potential dye; LV-to-AA substituted CHT, HEK293 cells; shares compounds with CHT block; AID 493221; actives 70% (n = 2,400);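 active means choline transporter activity left, mean of duplicates at 10 µM, below buffer-only control mean minus 3 SD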;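 further: depolarization triggered by choline at its EC90 following an EC20 pre-addition; 0% = hemicholinium-3 full block and 100% = buffer-only control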
HEK293 MPD ctr – activity in parental HEK293 cells lacking CHT; shares compounds with CHT block; membrane potential ratio readout (active if shifted either direction beyond buffer ±3SD; no single direction) at 10 µM; membrane potential dye, choline response; active = decrease or increase beyond buffer ±3SD; actives 4% (n = 2,400);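 further: parental cells lack the transporter so any hit is non-specific; ratio is peak minus trough fluorescence over baseline after EC90 choline challenge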
Active calls of the source: *. Only some compounds are listed: those with a hit (about 3.2% of all), similar ones and a draw of the others.

OCCC1CN(Cc2ccc3cccc(F)c3n2)CCN1Cc1ccccc1 (stereo not drawn) was read as Rce1 inhib inactive, Kir21 block -0.36, CHT block inactive, CHT allo act inactive, TMEM16A act inactive and ANO1 block inactive.
`O=C(Nc1ccc(C(F)(F)F)cc1[N+](=O)[O-])O[C@H]1[C@H](Cc2ccccc2)NS(=O)(=O)[C@H]2C[C@@H]3C=C[C@]12O3` gave TMEM16A act inactive.
For O=C1NC(=S)S/C1=C\c1coc2ccccc2c1=O the results were Rce1 inhib inactive, Kir21 block 1.6, CHT block -8.4*, CHT allo act inactive, TMEM16A act inactive, ANO1 block inactive, CHT inh conf 55%* and HEK293 MPD ctr inactive.
O=[N+]([O-])c1ccc(Nc2ccccc2O)c2nonc12 was read as Rce1 inhib inactive, Kir21 block 0.48, CHT block -5.9*, CHT allo act inactive, TMEM16A act inactive, ANO1 block inactive, CHT inh conf 53%* and HEK293 MPD ctr inactive.
`CC(C)(C)NCc1cccn1-c1sc2c(c1C#N)CCCC2` gave Rce1 inhib inactive, Kir21 block -0.77, CHT block -6.3*, CHT allo act inactive, TMEM16A act inactive, ANO1 block inactive, CHT inh conf 20%* and HEK293 MPD ctr -17*.
Screening Cc1ccccc1C(=O)O/N=C/c1c(N2CCOCC2)n(C)c2ccccc12 returned Rce1 inhib inactive, Kir21 block 1.4, CHT block -16*, CHT allo act inactive, TMEM16A act inactive, ANO1 block inactive, CHT inh conf 37%* and HEK293 MPD ctr inactive.
Screening COc1ccccc1NC(=O)CSCc1ccc([N+](=O)[O-])cc1 returned Rce1 inhib inactive, Kir21 block -2.6, CHT block inactive, CHT allo act inactive, TMEM16A act inactive and ANO1 block inactive.
Screening O=C1CN(C(=O)CSc2nc3ccccc3n2CCc2ccccc2)c2ccccc2N1 returned Rce1 inhib inactive, Kir21 block -3.8, CHT block inactive, CHT allo act inactive, TMEM16A act inactive and ANO1 block inactive.
Screening CCCCNC(=O)c1ccccc1NC(=O)CCC returned Rce1 inhib inactive, Kir21 block 0.59, CHT block inactive, CHT allo act inactive, TMEM16A act inactive and ANO1 block inactive.
Screening CCOc1nc(NC2CCCC2)nc(N2CCC(C)CC2)n1 returned Rce1 inhib inactive, Kir21 block -0.67, CHT block inactive, CHT allo act inactive, TMEM16A act inactive and ANO1 block inactive.
Screening O=C(NNS(=O)(=O)c1ccccc1[N+](=O)[O-])c1cc2ccccc2cc1O returned Rce1 inhib inactive, Kir21 block -0.96, CHT block -7.3*, CHT allo act inactive, TMEM16A act inactive, ANO1 block inactive, CHT inh conf 62%* and HEK293 MPD ctr inactive.
Screening Cc1csc2c(N3CCN(C(=O)NC(C)(C)C)CC3)ncnc12 returned Rce1 inhib inactive, Kir21 block 0.74, CHT block inactive, CHT allo act inactive, TMEM16A act inactive and ANO1 block inactive.
Cc1ccc(C(=O)Nc2ccc(Cc3ccncc3)cc2)cc1[N+](=O)[O-] was read as Rce1 inhib inactive, Kir21 block -1.8, CHT block -5.6*, CHT allo act inactive, TMEM16A act inactive, ANO1 block 100*, CHT inh conf inactive and HEK293 MPD ctr inactive.
`O=C(Cc1ccc(Cl)cc1)NNC(=S)NC(=O)c1cccs1` gave Kir21 block 1.2, CHT block -5.2*, CHT allo act inactive, TMEM16A act inactive, ANO1 block inactive, CHT inh conf inactive and HEK293 MPD ctr inactive.
`Cn1c(-c2ccccc2)cnc1SCc1nc2ccccc2c(=O)[nH]1` gave Rce1 inhib inactive, Kir21 block 0.49, CHT block -5.3*, CHT allo act inactive, TMEM16A act inactive, ANO1 block inactive, CHT inh conf 60%* and HEK293 MPD ctr inactive.
CCc1ccc2[nH]c3nc(N/N=C/c4ccc(O)cc4O)nnc3c2c1 was read as Rce1 inhib inactive, Kir21 block -1.2, CHT block inactive, CHT allo act inactive, TMEM16A act inactive and ANO1 block inactive.
Screening O=C(CSc1nnc(-c2ccco2)n1Cc1ccco1)NCc1ccccc1 returned Rce1 inhib inactive, Kir21 block -2.7, CHT block -5.1*, CHT allo act inactive, TMEM16A act inactive, ANO1 block inactive, CHT inh conf inactive and HEK293 MPD ctr inactive.
`O=C1N(Cc2cccc(Cl)c2)C[C@@H]2C[C@@H](c3cccc4ncccc34)N3CCC[C@@]123` gave Rce1 inhib inactive, Kir21 block -0.78, CHT block inactive, CHT allo act inactive, TMEM16A act inactive and ANO1 block inactive.
`Cc1c(CNC(=O)C2CCC(=O)N(CCc3ccccc3)C2)cnn1C` (stereo not drawn) gave Rce1 inhib inactive, Kir21 block 1.7, CHT block inactive, CHT allo act inactive, TMEM16A act inactive and ANO1 block inactive.
Screening O=C(COC(=O)c1cc([N+](=O)[O-])ccc1N1CCOCC1)Nc1ccc(Cl)cc1 returned Rce1 inhib inactive, Kir21 block 1.5, CHT block inactive, CHT allo act inactive, TMEM16A act inactive and ANO1 block inactive.
COc1ccc(C(=O)N(C)Cc2ccc(C)o2)cc1OC1CCN(C(C)C)CC1 was read as Rce1 inhib inactive, Kir21 block 0.47, CHT block -6.3*, CHT allo act inactive, TMEM16A act inactive, ANO1 block inactive, CHT inh conf 30%* and HEK293 MPD ctr inactive.
For COc1ccc(S(=O)(=O)NC(C)C(=O)NCc2ccccn2)cc1OC (stereo not drawn) the results were Rce1 inhib inactive, Kir21 block -0.08, CHT block inactive, CHT allo act inactive, TMEM16A act inactive and ANO1 block inactive.
